Screening results deposited in PubChem BioAssay by National Center for Advancing Translational Sciences (NCATS).
In the library only some 8% were active in any assay of this set; here they are far more common.
MCF10A rerep = DNA re-replication induction in MCF 10a cells | 350,000 tested, 2.9% active | AID 624296 | Potency, µM (top dose mostly 46.1 µM), hits mostly activators | MCF 10A DNA re-replication, Hoechst nuclear intensity, 48 h; further: nearly all actives have a fitted effect of over 50% in size
KB-V1 cytotox = KB-V1 MDR subline cytotoxicity; KB-V1 MDR cells viability, CellTiter-Glo, 72 h; Potency, µM (doses to about 46.1 µM), hits mostly cytotoxic; 400,000 tested, 3.4% active; further: nearly all actives have a fitted effect of over 60% in size
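Compound-treated KB-V1 multidrug-resistant cells, 72 h, 37 degrees C; viability by CellTiter-Glo. Fitted qHTS curves give the values.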
KB-3-1 cytotox = kills parental KB-3-1 adenocarcinoma cells; KB-3-1 viability, CellTiter-Glo ATP luminescence, 72 h; Potency, µM (series often up to 46.1 µM), hits mostly cytotoxic; 400,000 tested, 1.4% active; further: nearly all actives have a fitted effect of over 60% in size
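Using CellTiter-Glo luminescence, growth of non-resistant KB-3-1 adenocarcinoma cells is assessed 72 h after pin-tool compound addition at 37 °C. Normalized responses across the concentration series yield fitted curves.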
HT1080NT lethal = kills 2HG-producing HT-1080-NT fibrosarcoma cells; HT-1080-NT fibrosarcoma viability, CellTiter-Glo ATP luminescence, 48 h; Potency, µM (top dose mostly 46.1 µM), usual class: cytotoxic; 360,000 tested, 1.6% active; AID 686970;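 further: NT is the 2HG producing partner of a matched IDH1 knockdown line; nearly all actives have a fitted effect of over 55% in size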
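HT-1080-NT; 750 cells/well; 5% FBS RPMI; 48 h compound, 37 degrees C; CellTiter-Glo luminescence; curve fitting and curve-class assignment.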
SW480 rerep = inducers of DNA re-replication in SW480 colon cancer cells; 340,000 tested, 1.8% active; AID 624297; Potency, µM (series often up to 46.1 µM), usual class: activators; SW480 DNA re-replication, Hoechst DNA content imaging, 48 h; further: nearly all actives have a fitted effect of over 55% in size
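First, 250 cells per well were seeded. Next, compound or vehicle (23 nL) was pinned in, plates sat 48 hr at 37 C. Finally Hoechst was added for 40 min before fluorescence scanning.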
HT1080 IDH1KD tx = HT-1080 IDH1 knockdown cell toxicity (counter line); HT-1080 IDH1 knockdown viability, ATP luminescence, 48 h; Potency, µM (titrated, usually from 46.1 µM), hits mostly cytotoxic; 360,000 tested, 2% active; AID 686971
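Luminescent ATP read-out (CellTiter-Glo, 10 min at room temperature) after 48 h compound exposure at 37 °C gave viability of IDH1-knockdown HT-1080 cells. Activity was normalised to DMSO and cell-free wells, then fitted as concentration-response curves.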
Large screens that a line does not name were inactive; ! = a repeat was not active. The call rests on the fitted dose curve; in most records, active means well fitted curve in the direction sought with a large enough effect; inconclusive means small, poorly fitted or top-dose-only effect, or another doubt; inactive means no such curve, though single readings can be large; an effect the other way counts as inactive or inconclusive.

CCOc1ccc(/C=C/C(=O)Nc2cccc(C(C)=O)c2)cc1	MCF10A rerep inconclusive, KB-V1 cytotox inconclusive, SW480 rerep inconclusive
Cc1ccc(C)c(OCCCNCc2ccccc2)c1	none
CCOC(=O)c1cnc2c(OC)cccc2c1N1CCN(c2ccccn2)CC1	MCF10A rerep inconclusive, KB-V1 cytotox 8.2µM
COc1ccc(C2C=C(c3ccccc3)Nc3nc(NC(C)=O)nn32)cc1 (configuration not stated)	none (no result: MCF10A rerep, HT1080NT lethal, SW480 rerep, HT1080 IDH1KD tx)
Cc1ccc(-n2cc(CNCCCn3ccnc3C)c(-c3ccc(F)cc3)n2)cc1	MCF10A rerep inconclusive, KB-V1 cytotox 21µM, KB-3-1 cytotox inconclusive, HT1080NT lethal 21µM, SW480 rerep inconclusive, HT1080 IDH1KD tx inconclusive
COc1cc(Br)cc(/C=N/NC(=O)Cc2ccc(C(F)(F)F)cc2[N+](=O)[O-])c1O	MCF10A rerep inconclusive, KB-3-1 cytotox inconclusive, HT1080NT lethal inconclusive, HT1080 IDH1KD tx 16µM
O=C(O)c1ccc2c(c1)C(=O)N(c1cccc(C(=O)/C=C/c3ccccc3)c1)C2=O	MCF10A rerep 18.4µM, HT1080NT lethal inconclusive, HT1080 IDH1KD tx inconclusive
CCOC(=O)N1CCN(c2ccccc2O)CC1	none
O=C(NC(c1ccc(-c2ccccc2)cc1)c1cnccn1)C1CCN(CCCOc2ccccc2)CC1 (configuration not stated)	KB-3-1 cytotox inconclusive, HT1080NT lethal inconclusive, HT1080 IDH1KD tx 9.2µM (no result: MCF10A rerep, SW480 rerep)
COc1cccc(C2=NOC(C(=O)NCc3cccs3)C2)c1 (configuration not stated)	MCF10A rerep 5.2µM, KB-V1 cytotox inconclusive, KB-3-1 cytotox inconclusive, HT1080NT lethal inconclusive, HT1080 IDH1KD tx 21µM
COc1ccc(C(=O)NC(=S)N2CCCC2)cc1	none
Cc1cccc(C(=O)Nc2cccc(NC(=O)c3ccccc3)c2)c1	none
Clc1ccc(-c2nc(N3CCCCC3)nc3ccccc23)cc1	MCF10A rerep 7.9µM, SW480 rerep 13µM
Cc1ccc(O)c(C(=O)c2cnc3c(c2)c(=O)n(C)c(=O)n3C)c1	none
COc1ccc(C2CC(c3ccccc3)=NN2c2ccc(S(N)(=O)=O)cc2)cc1OC (configuration not stated)	MCF10A rerep 16µM, HT1080NT lethal inconclusive, SW480 rerep 23µM, HT1080 IDH1KD tx inconclusive
Cc1cc(C)c(S(=O)(=O)/N=C2\C=C(NS(=O)(=O)c3ccccc3)C(=O)c3ccccc32)c(C)c1	none
O=C(Nc1ccccc1N1CCN(C(=O)c2ccc(Cl)cc2)CC1)c1ccc([N+](=O)[O-])o1	MCF10A rerep inconclusive, KB-V1 cytotox inconclusive, KB-3-1 cytotox 20.6µM, HT1080NT lethal inconclusive, SW480 rerep 16.4µM, HT1080 IDH1KD tx inconclusive
NCC(=O)NCC(=O)OCc1ccccc1	MCF10A rerep 1.03µM
Cc1nn(-c2ccccc2)c(C)c1/C=N/NC(=O)c1cc(-c2ccc(Br)s2)[nH]n1	MCF10A rerep 4.11µM, KB-V1 cytotox inconclusive, KB-3-1 cytotox inconclusive, HT1080NT lethal inconclusive, SW480 rerep 14.6µM, HT1080 IDH1KD tx inconclusive
O=C(CN(c1ccc(Br)cc1)S(=O)(=O)c1ccc(Cl)c([N+](=O)[O-])c1)NCCc1ccccc1	MCF10A rerep inconclusive
CC(C)(C)c1ccc(NC(=S)NCc2cccnc2)cc1	MCF10A rerep inconclusive
Cn1nc(-c2ccccc2F)c2cc(C(=O)Nc3ccc4c(c3)OCCO4)sc21	MCF10A rerep inconclusive, KB-V1 cytotox inconclusive, KB-3-1 cytotox inconclusive, HT1080 IDH1KD tx inconclusive
COc1ccc(C(=O)NNC(=O)c2ccccn2)cc1	KB-3-1 cytotox inconclusive, HT1080NT lethal 21µM, HT1080 IDH1KD tx 18µM
O=C(c1ccc(Cn2c(=O)[nH]c3ccccc3c2=O)cc1)N1CCN(c2ccc(Cl)cc2)CC1	KB-V1 cytotox 21µM, KB-3-1 cytotox inconclusive, HT1080NT lethal inconclusive, HT1080 IDH1KD tx inconclusive
Cc1ccccc1C(=O)N1CCN(c2ccc(NC(=O)c3cccnc3)cc2)CC1	KB-V1 cytotox inconclusive
CN1C(=O)CC(c2cn(Cc3ccccc3)c3ccccc23)C1=O (configuration not stated)	KB-V1 cytotox inconclusive
COc1cc(/C=C/C(C)=NNc2ccccc2)ccc1O	MCF10A rerep 16µM, HT1080NT lethal inconclusive, SW480 rerep inconclusive, HT1080 IDH1KD tx inconclusive
CCOC(=O)/C(=C\c1ccccc1)C(=O)c1cc(C(C)=O)c(Nc2ccccc2)s1	KB-V1 cytotox inconclusive, HT1080 IDH1KD tx 6.3µM
Cc1ccc(-c2nc3cc(C(C)C)ccc3o2)cc1NC(=O)c1cc2ccccc2o1	none (no result: MCF10A rerep, HT1080NT lethal, SW480 rerep, HT1080 IDH1KD tx)
COc1ccc(/C=C/c2c(-c3cccc(C)c3)oc3ccc(N4CCOCC4)cc23)cc1	MCF10A rerep 9.2µM
C#CCOCCOCCOCCNc1nc(N2CCN(C(=O)CCCCCCCCCCNC(=O)[C@H](CCCCN)n3cc(C[C@@H](C)CC)nn3)CC2)nc(N2CCN(C(=O)CCCCCCCCCCNC(=O)[C@H](CCCN=C(N)N)n3cc(C[C@@H](C)CC)nn3)CC2)n1	MCF10A rerep 16µM, HT1080NT lethal inconclusive, HT1080 IDH1KD tx inconclusive
Cn1c(=O)n(C)c2cc(N3CCOCC3)c(NC(=O)c3c(F)cccc3F)cc21	none (no result: MCF10A rerep, HT1080NT lethal, SW480 rerep, HT1080 IDH1KD tx)
CCOC(=O)c1cc(-c2ccccc2)n(CCCC(=O)Nc2ccc(C(C)C)cc2)c1C	KB-V1 cytotox inconclusive (no result: MCF10A rerep, HT1080NT lethal, SW480 rerep, HT1080 IDH1KD tx)
Cc1ccc(-n2cc(CN3CCN(Cc4nccn4C)CC3)c(-c3ccc(F)cc3)n2)cc1	HT1080NT lethal inconclusive, HT1080 IDH1KD tx inconclusive
Cc1ccc(C)c(CN2C(=O)c3ccccc3S(=O)c3ccc(C(=O)N4CCN(c5ccccn5)CC4)cc32)c1 (configuration not stated)	MCF10A rerep inconclusive, KB-V1 cytotox inconclusive, KB-3-1 cytotox 10µM, HT1080NT lethal inconclusive
O=C(CN1CCC(NC(=O)c2cccc(F)c2)CC1)NCc1ccccc1F	KB-V1 cytotox 18µM
O=C(COc1ccccc1Br)NC1CCCC1	KB-V1 cytotox 16µM, KB-3-1 cytotox inconclusive
CC(/C=C1\SC(=Nc2cccnc2)NC1=O)=C\c1ccccc1	MCF10A rerep 1.6µM, KB-V1 cytotox 8.2µM, KB-3-1 cytotox 16µM
CC(Sc1nc(N)cc(=O)[nH]1)C(=O)Nc1sc2c(c1C#N)CCCC2 (configuration not stated)	KB-V1 cytotox inconclusive, KB-3-1 cytotox inconclusive, HT1080 IDH1KD tx inconclusive
CC(C)c1ccc(CNc2ncc(Br)cn2)cc1	none
CCN(CC)c1ccc(C=Nc2cc(C)cc(C)c2)c(O)c1	none
COc1ccc(-c2cc(C(=O)N3CCN(c4ccccc4)CC3)c3ccccc3n2)cc1	MCF10A rerep 13µM, KB-V1 cytotox 7.3µM, KB-3-1 cytotox inconclusive, HT1080NT lethal inconclusive, SW480 rerep 1.8µM, HT1080 IDH1KD tx 1.8µM
Cc1ccc(-n2c3c(c(O)c(-c4ccccc4)c2=O)C(=O)CC(C)(C)C3)cc1	KB-V1 cytotox 12µM, SW480 rerep inconclusive
CCOc1ccc(Cn2c(=O)sc3ccccc32)cc1	KB-V1 cytotox inconclusive
Cc1cccc(Cn2c(SCc3ccc(C(=O)NCCc4ccccc4)cc3)nc3cccnc32)c1	KB-V1 cytotox 18µM, KB-3-1 cytotox inconclusive (no result: MCF10A rerep, HT1080NT lethal, SW480 rerep, HT1080 IDH1KD tx)
O=C(CCN1CCN(CCO)CC1)Nc1ccccc1	MCF10A rerep 0.65µM
